Test results published in PubChem BioAssay (Tox21).
Inconclusive results are not listed. Calls of active or inactive are those of the source. Unless noted, calls come from the whole dose curve; as a rule, active = well fitted curve in the direction sought with a large enough effect in the repeat runs; inconclusive = weak or mixed curves; inactive = no such curve, though single readings can be large; an effect the other way counts as inactive or inconclusive.

How the values were obtained:
[1] = molecular target: Retinoic acid receptor RXR-alpha (Homo sapiens) (UniProt P19793); assay: qHTS assay to identify small molecule agonists of the RXR signaling pathway (AID 1159527; calls by dose curve; note: nearly all actives have a fitted effect of over 35% in size); details: HEK293T RXRa-UAS-bla, beta-lactamase ratio, 16 h; series mostly up to 35.3 µM
Chain of Retinoic acid receptor RXR-alpha (Homo sapiens) (P19793 whole entry, looked up): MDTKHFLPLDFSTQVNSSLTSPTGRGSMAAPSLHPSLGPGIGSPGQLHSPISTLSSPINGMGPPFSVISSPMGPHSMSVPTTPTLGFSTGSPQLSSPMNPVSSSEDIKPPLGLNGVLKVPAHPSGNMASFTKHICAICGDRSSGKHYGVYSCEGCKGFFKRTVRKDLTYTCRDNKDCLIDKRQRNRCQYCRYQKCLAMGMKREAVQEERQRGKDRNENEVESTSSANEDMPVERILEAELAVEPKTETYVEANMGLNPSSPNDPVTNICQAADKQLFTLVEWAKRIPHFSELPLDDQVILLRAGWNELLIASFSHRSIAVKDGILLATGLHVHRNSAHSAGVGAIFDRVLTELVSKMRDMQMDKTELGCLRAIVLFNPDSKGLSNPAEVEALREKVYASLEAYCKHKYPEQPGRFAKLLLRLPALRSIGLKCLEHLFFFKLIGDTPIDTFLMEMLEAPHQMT
How it was run: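 16 hr incubation of compound-treated RXR-alpha-UAS-bla HEK 293T cells (2% charcoal-stripped FBS, 37 C) preceded a 2 hr room-temperature LiveBLAzer FRET substrate step and blue/green fluorescence measurement.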

[2] = qHTS assay to identify small molecule agonists of the RXR signaling pathway - cell viability counter screen (AID 1159529); details: RXR-alpha-bla HEK293T viability, CellTiter-Glo, 16 h; series mostly up to 35.3 µM;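 note: HEK 293T cells carrying an RXR-alpha UAS beta-lactamase reporter; nearly all actives have a fitted effect of over 50% in size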
How it was run: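 In this parallel viability measure, GeneBLAzer RXR-alpha HEK 293T cells (2% charcoal-stripped FBS) were given a 5 hr preincubation, treated with compounds 16 hr at 37 C, and read by CellTiter-Glo luminescence.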

[3] = qHTS assay to identify small molecule antagonists of the retinoid acid receptor (RAR) signaling pathway - cell viability counter screen (AID 1159551); details: C3RL4 cells viability, ATP luminescence (CellTiter-Glo), 6 h; series mostly up to 92.4 µM; note: nearly all actives have a fitted effect of over 35% in size
How it was run: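 C3RL4 RARE-luciferase line; cpds + retinol 1 uM final, 6 h, 37 C/5% CO2; CellTiter-Glo ATP luminescence, 30 min RT.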

[4] = qHTS assay to identify small molecule antagonists of the retinoic acid receptor (RAR) signaling pathway (AID 1159552; note: nearly all actives have a fitted effect of over 50% in size); details: C3RL4 RARE luciferase reporter, retinol-stimulated, 6 h; series mostly up to 92.4 µM
How it was run: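 C3RL4 RARE-luc cells, overnight plating; retinol 1 uM final added right after compound; 6 hr 37 C; luciferase read at 30 min RT.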

[5] = qHTS assay to identify small molecule agonists of the retinoic acid receptor (RAR) signaling pathway (AID 1159553); details: C3RL4 RARE luciferase reporter, agonist, 6 h; series mostly up to 73.3 µM
How it was run: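 RARE-luc C3RL4 cells; overnight attachment 37 C/5% CO2; compound (DMSO) 6 hr; luciferase reagent, 30 min RT; luminescence read-out.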

[6] = qHTS assay to identify small molecule antagonists of the estrogen related receptor (ERR) signaling pathway from Tox21 library - cell viability counter screen (AID 1224834); details: ERR reporter cells viability, CellTiter-Fluor, 17.5 h; series mostly up to 92.4 µM; note: nearly all actives have a fitted effect of over 30% in size
How it was run: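 Multiplexed viability counter screen in ERR cells: 17.5 h compound exposure at 37 C, CellTiter-Fluor added, 30 min at 37 C/5% CO2, fluorescence read.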

[7] = molecular target: Luciferin 4-monooxygenase (Photinus pyralis) (UniProt P08659); assay: qHTS assay to identify small molecule inhibitors of firefly luciferase (AID 1224835); note: nearly all actives have a fitted effect of over 25% in size; details: purified P. pyralis luciferase, luminescence inhibition; series mostly up to 115 µM
Chain of Luciferin 4-monooxygenase (Photinus pyralis) (P08659 whole entry, looked up): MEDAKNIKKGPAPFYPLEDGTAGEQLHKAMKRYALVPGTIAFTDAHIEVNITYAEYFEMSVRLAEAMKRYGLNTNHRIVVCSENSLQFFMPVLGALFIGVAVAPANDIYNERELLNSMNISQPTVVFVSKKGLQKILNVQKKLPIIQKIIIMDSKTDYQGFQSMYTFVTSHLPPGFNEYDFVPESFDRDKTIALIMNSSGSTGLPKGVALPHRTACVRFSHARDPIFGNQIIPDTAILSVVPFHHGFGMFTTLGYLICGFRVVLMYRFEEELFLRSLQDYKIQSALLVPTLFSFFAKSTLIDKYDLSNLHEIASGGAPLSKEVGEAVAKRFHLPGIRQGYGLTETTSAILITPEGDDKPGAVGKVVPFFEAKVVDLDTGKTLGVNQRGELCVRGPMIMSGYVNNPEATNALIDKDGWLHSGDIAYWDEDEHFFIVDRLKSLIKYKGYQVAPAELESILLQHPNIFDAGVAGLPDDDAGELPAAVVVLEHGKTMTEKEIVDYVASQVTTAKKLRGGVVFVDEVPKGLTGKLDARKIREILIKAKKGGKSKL
How it was run: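 Inhibition of purified Photinus luciferase is measured by luminescence. Substrate levels (D-luciferin, ATP) sit at their KM values. Each compound is tested in a concentration series.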

[8] = qHTS assay to identify small molecule agonists of the constitutive androstane receptor (CAR) signaling pathway - cell viability counter screen (AID 1224836); details: HepG2-CYP2B6-hCAR viability, CellTiter-Fluor, 23 h, PK11195 added to every well; series mostly up to 92.4 µM; note: nearly all actives have a fitted effect of over 45% in size
How it was run: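 Using CellTiter-Fluor, viability of HepG2 cells harbouring hCAR and CYP2B6-2.2kb was measured following 23 h incubation with a 15-concentration compound series plus PK11195 (0.75 uM final).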

[9] = qHTS assay to identify small molecule antagonists of the constitutive androstane receptor (CAR) signaling pathway - cell viability counter screen (AID 1224837); details: HepG2-CYP2B6-hCAR viability, CellTiter-Fluor, 23 h, co-treated with 50 nM CITCO; series mostly up to 92.4 µM; note: nearly all actives have a fitted effect of over 45% in size
How it was run: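 Read-out: CellTiter-Fluor fluorescence after 23 hr at 37 C/5% CO2. Cells: HepG2 double-stable for hCAR and CYP2B6-2.2kb. Compounds tested at 15 concentrations in the presence of CITCO, final concentration 50 nM.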

[10] = molecular target: Nuclear receptor subfamily 1 group I member 3 (Homo sapiens) (UniProt Q14994); assay: qHTS assay to identify small molecule antagonists of the constitutive androstane receptor (CAR) signaling pathway (AID 1224838); details: HepG2-CYP2B6-hCAR luciferase, CITCO-stimulated, 24 h; series mostly up to 92.4 µM;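 note: HepG2 cells stably expressing hCAR with CYP2B6 luciferase reporter stimulated by CITCO; nearly all actives have a fitted effect of over 40% in size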
Chain of Nuclear receptor subfamily 1 group I member 3 (Homo sapiens) (Q14994 whole entry, looked up): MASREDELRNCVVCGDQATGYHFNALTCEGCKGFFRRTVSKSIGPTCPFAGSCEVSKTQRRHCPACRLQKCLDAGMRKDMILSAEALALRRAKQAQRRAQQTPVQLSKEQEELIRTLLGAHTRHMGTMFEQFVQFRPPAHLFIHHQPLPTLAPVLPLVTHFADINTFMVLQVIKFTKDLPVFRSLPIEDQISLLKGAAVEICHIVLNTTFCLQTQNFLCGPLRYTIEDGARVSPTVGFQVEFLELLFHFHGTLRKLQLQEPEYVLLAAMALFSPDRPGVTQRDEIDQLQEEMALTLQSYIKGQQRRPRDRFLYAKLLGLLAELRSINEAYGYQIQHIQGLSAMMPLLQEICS
How it was run: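 Read-out: ONE-Glo luciferase luminescence after 30 min at room temperature. HepG2-CYP2B6-hCAR double-stable cells, compounds in 15-point titration plus 50 nM CITCO final, 24 h at 37 C/5% CO2.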

[11] = molecular target: Nuclear receptor subfamily 1 group I member 3 (Homo sapiens) (UniProt Q14994); assay: qHTS assay to identify small molecule agonists of the constitutive androstane receptor (CAR) signaling pathway (AID 1224839); details: HepG2 hCAR CYP2B6-luciferase, agonist mode, 24 h; series mostly up to 92.4 µM;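 note: HepG2 cells stably carrying human CAR and a CYP2B6 luciferase reporter; nearly all actives have a fitted effect of over 15% in size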
How it was run: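 Double-stable HepG2 cells (hCAR, CYP2B6-2.2kb) seeded 4 h before compound addition. Exposure 24 h with 0.75 uM PK11195 final. Luciferase detected by ONE-Glo.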

[12] = qHTS assay to identify small molecule antagonists of the estrogen related receptor signaling pathway with the pleiotropic PPARgamma coactivator (PGC) from Tox21 10K library - cell viability counter screen (AID 1224840; active = well fitted cell-killing curve with a large enough effect in the repeat runs, not every such curve was filed as active; note: nearly all actives have a fitted effect of over 40% in size); details: PGC/ERR reporter cells viability, CellTiter-Fluor, 17.5 h; series mostly up to 92.4 µM
How it was run: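 Fluorescence read-out of CellTiter-Fluor viability reagent, added after cells had been exposed to compound in DMSO for 17.5 h at 37 C; 30 min development at 37 C/5% CO2. Cells: PGC/ERR line, 2,000/well.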

[13] = qHTS assay to identify small molecule antagonists of the estrogen related receptor signaling pathway with the pleiotropic PPARgamma coactivator (PGC) from Tox21 10K library (AID 1224841; call rule not given here; note: actives are mostly falling curves and most rising ones were filed inactive; nearly all actives have a fitted effect of over 50% in size); details: PGC/ERR reporter cell line, ONE-Glo luciferase, 18 h; series mostly up to 92.4 µM
How it was run: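 Luminescence read-out (One-Glo luciferase reagent, 30 min at room temperature) from PGC/ERR cells exposed to DMSO-dissolved test compounds for 18 h at 37 C; cells, 2,000 per well, had been preincubated 6 h before compound transfer.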

[14] = qHTS assay to identify small molecule agonists of the estrogen related receptor signaling pathway with the pleiotropic PPARgamma coactivator (PGC) from Tox21 10K library (AID 1224842); details: PGC/ERR reporter cell line, luciferase ONE-Glo, 18 h; series mostly up to 92.4 µM; note: nearly all actives have a fitted effect of over 15% in size
How it was run: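 Luminescence from One-Glo (30 min, room temperature) measured after PGC/ERR cells had 18 h at 37 C with pinned compound (23 nL in DMSO). Cells had been seeded at 2,000 per well and pre-incubated 6 h.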
% is set by controls: 0 for no effect and ±100 for the full control effect.

COc1ccc2c(c1)CCCC2=O
inactive: Potency [1] | Potency [2] | outcome [3] | Potency [4] | Potency [5] | Potency [6] | Potency [7] | Potency [8] | Potency [9] | Potency [10] | Potency [11] | Potency [12] | Potency [13]

NS(=O)(=O)c1ccc(C(=O)O)cc1
inactive: Potency [1] | Potency [2] | outcome [3] | Potency [4] | Potency [5] | Potency [6] | Potency [7] | Potency [8] | Potency [9] | Potency [10] | Potency [11] | Potency [12] | Potency [13] | outcome [14]

Cc1ccc(Cl)cc1Cl
inactive: Potency [1] | Potency [2] | outcome [3] | Potency [4] | Potency [5] | Potency [6] | Potency [7] | Potency [8] | Potency [9] | Potency [10] | Potency [11] | Potency [12] | Potency [13] | outcome [14]

NC(=O)c1ccc([N+](=O)[O-])cc1
inactive: Potency [1] | Potency [2] | outcome [3] | Potency [4] | Potency [5] | Potency [6] | Potency [7] | Potency [8] | Potency [9] | Potency [10] | Potency [11] | Potency [12] | Potency [13] | outcome [14]

CO/N=C(/C(=O)N[C@@H]1C(=O)N2C(C(=O)OCOC(=O)C(C)(C)C)=C(C)CS[C@H]12)c1csc(N)n1
inactive: Potency [1] | Potency [2] | outcome [3] | Potency [4] | Potency [5] | Potency [6] | Potency [7] | Potency [8] | Potency [9] | Potency [10] | Potency [11] | Potency [12] | Potency [13] | outcome [14]

NS(=O)(=O)c1cc(C(=O)NN2C[C@H]3[C@H]4CCC(C4)[C@H]3C2)ccc1Cl
inactive: Potency [1] | Potency [2] | outcome [3] | Potency [4] | Potency [5] | Potency [6] | Potency [7] | Potency [8] | Potency [9] | Potency [10] | Potency [11] | Potency [12] | Potency [13] | outcome [14]

CCCC(=O)O[C@]1(C(=O)CO)CC[C@H]2[C@@H]3CCC4=CC(=O)CC[C@]4(C)[C@H]3[C@@H](O)C[C@@]21C
inactive: Potency [1] | Potency [2] | outcome [3] | Potency [4] | Potency [5] | Potency [6] | Potency [7] | Potency [8] | Potency [9] | Potency [10] | Potency [11] | Potency [12] | Potency [13] | outcome [14]

Nc1c[n+](N2CCOCC2)no1
inactive: Potency [1] | Potency [2] | outcome [3] | Potency [4] | Potency [5] | Potency [6] | Potency [7] | Potency [8] | Potency [9] | Potency [10] | Potency [11] | Potency [12] | Potency [13] | outcome [14]

C1OCOCO1
inactive: Potency [1] | Potency [2] | outcome [3] | Potency [4] | Potency [5] | Potency [6] | Potency [7] | Potency [8] | Potency [9] | Potency [10] | Potency [11] | Potency [12] | Potency [13] | outcome [14]

CCCCCSCCCCC
inactive: Potency [1] | Potency [2] | outcome [3] | Potency [4] | Potency [5] | Potency [6] | Potency [7] | Potency [8] | Potency [9] | Potency [10] | Potency [11] | Potency [12] | Potency [13] | outcome [14]

CCS(=O)(=O)c1ccc(OC)c(C(=O)OC)c1
inactive: Potency [1] | Potency [2] | outcome [3] | Potency [4] | Potency [5] | Potency [6] | Potency [7] | Potency [8] | Potency [9] | Potency [10] | Potency [11] | Potency [12] | Potency [13] | outcome [14]

COc1c(N2C[C@@H]3CCCN[C@@H]3C2)c(F)cc2c(=O)c(C(=O)O)cn(C3CC3)c12
inactive: Potency [1] | Potency [2] | outcome [3] | Potency [4] | Potency [5] | Potency [6] | Potency [7] | Potency [8] | Potency [9] | Potency [10] | Potency [11] | Potency [12] | Potency [13] | outcome [14]

CCOC(=O)c1ccc(C)cc1
inactive: Potency [1] | Potency [2] | outcome [3] | Potency [4] | Potency [5] | Potency [6] | Potency [7] | Potency [8] | Potency [9] | Potency [10] | Potency [11] | Potency [12] | Potency [13] | outcome [14]

COCCCOCCCOC
inactive: Potency [1] | Potency [2] | outcome [3] | Potency [4] | Potency [5] | Potency [6] | Potency [7] | Potency [8] | Potency [9] | Potency [10] | Potency [11] | Potency [12] | Potency [13] | outcome [14]

CC(C)=CCCC(C)CC(=O)O (stereo unspecified)
inactive: Potency [1] | Potency [2] | outcome [3] | Potency [4] | Potency [5] | Potency [6] | Potency [7] | Potency [8] | Potency [9] | Potency [10] | Potency [11] | Potency [12] | Potency [13] | outcome [14]

CCc1cccc2c(CCO)c[nH]c12
inactive: Potency [1] | Potency [2] | outcome [3] | Potency [4] | Potency [5] | Potency [6] | Potency [7] | Potency [8] | Potency [9] | Potency [10] | Potency [11] | Potency [12] | Potency [13] | outcome [14]

N=C(N)c1ccc(OCCCOc2ccc(C(=N)N)cc2)cc1
inactive: Potency [1] | Potency [2] | outcome [3] | Potency [4] | Potency [5] | Potency [6] | Potency [7] | Potency [8] | Potency [9] | Potency [10] | Potency [11] | Potency [12] | Potency [13] | outcome [14]

Cc1cccn2c(=O)c(-c3nnn[nH]3)cnc12
inactive: Potency [1] | Potency [2] | activity change, negative = cytotoxicity [3] 2.52% [at 19 µM] | activity, negative = inhibition [4] 1.95% [at 19 µM] | Potency [5] | viability change, negative = cytotoxic [6] 0.715% [at 19 µM] | activity change, negative = inhibition [7] 1.24% [at 23.6 µM] | viability change, negative = cytotoxic [8] 10.1% [at 19 µM] | activity change, negative = cytotoxicity [9] -0.444% [at 19 µM] | activity, negative = inhibition [10] -0.816% [at 19 µM] | activation [11] 2.7% [at 19 µM] | viability change, negative = cytotoxic [12] 11.8% [at 19 µM] | activity, negative = inhibition [13] 13.5% [at 19 µM] | activation [14] 4.84% [at 19 µM]
